Neddylation inh: cullin neddylation inhibition; P61081+Q13564; TR-FRET cullin neddylation, biochemical; actives 0.58% (n = 360,000); calls only at 25 µM; in the data active = inhibition above about 36%
PfGluPho inh: PfG6PD (Plasmodium falciparum) enzyme inhibition. inhibition, % at 20 µM. AID 504690. PfGluPho enzyme, NADPH resazurin-diaphorase fluorescence. actives 0.78% (n = 350,000);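 active = inhibition reaching at least a set limit at 20 µM in the primary screen, cut at about 59% in these data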;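 also: 0% = DMSO wells with substrate and 100% = DMSO wells lacking glucose-6-phosphate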
FAS TE block: inhibitors of human fatty acid synthase thioesterase domain | recombinant FAS-TE, OMFH fluorogenic substrate, fluorescence endpoint | AID 602261 | inhibition, % at 15 µM | actives 0.67% (n = 360,000) | P49327;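 active = compounds whose normalised, plate-corrected inhibition of enzyme fluorescence in the single-dose primary screen is 50% or more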;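 also: 0% = DMSO with enzyme and 100% = substrate without enzyme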
proKLK7 act: activates the human kallikrein-7 zymogen. P49862. purified proKLK7, EDANS-DABCYL substrate fluorescence; 100% is mature enzyme control, 0% vehicle. activation, % at 7 µM. actives 0.9% (n = 370,000). AID 652039;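 active = activation above the mean of all tested compounds plus 3 SD, computed per campaign excluding outliers beyond control limits, cut at about 13% in these data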
FAS-TE conf: FAS thioesterase (human) inhibition, confirmation; shares compounds with FAS TE block; recombinant FAS-TE, OMFH fluorogenic substrate, fluorescence; inhibition, % at 15 µM; actives 45% (n = 2,300);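 active = compounds inhibiting the enzyme by at least 50% at 15 µM in any one of the replicates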;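 also: 0% = enzyme with DMSO only and 100% = wells lacking enzyme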
Active calls of the source: *; i = inactive; / = not tested or not shown. Only some compounds are listed: those with a hit (about 2.7% of all), similar ones and a draw of the others.

SMILES	Neddylation inh	PfGluPho inh	FAS TE block	proKLK7 act	FAS-TE conf
CC(C)(C)c1ccc(Cn2cnc(-c3ccc([N+](=O)[O-])cc3)c2)cc1	i	25.2	51.4*	-1.2	30.9
C=CC[C@@H]1NN2C(=O)[C@@H](CCCC)[C@@H]3c4cc5ccccc5cc4C=NN3[C@@H]2c2cc3ccccc3cc21	/	/	/	-6.7	/
CCc1ccc2oc(=O)cc(CN3CCN(Cc4ccccc4)CC3)c2c1	i	-1.1	14.7	0.6	/
CC(C)(C)N(NC(=O)NCCCl)C(=O)c1ccccc1Cl	/	/	/	0.5	/
O=[N+]([O-])c1cccc(/C=N/Nc2nc(N3CCOCC3)nc(N3CCOCC3)n2)c1	i	9.2	12.1	-0.6	/
CN(CCc1ccccn1)C(=O)c1ccc(Sc2ccccc2Cl)c([N+](=O)[O-])c1	/	/	/	1.1	/
O=C(CSc1nnc(-c2cnccn2)n1-c1ccccc1)c1ccccc1Br	/	/	/	0.4	/
CCOC(=O)N1CCN(C(=O)Nc2ccc3nccnc3c2)CC1	i	-5.7	-10.6	5.8	/
COCCn1c(SCc2cccc([N+](=O)[O-])c2)nc2ccccc2c1=O	i	19.7	51.4*	-0.3	11.6
O=C(CNC(=O)c1ccccc1)OCc1ccc([N+](=O)[O-])cc1	i	-0.2	13.9	-0.5	/
Cc1cccn2c(=O)c3cc(S(=O)(=O)c4ccc(Br)cc4)c(=N)n(C4CCCCC4)c3nc12	i	-12.0	50.7*	-0.7	6.6
CCCCCCNC(=O)OC12CN(C(=O)OC(C)C)N(C(=O)OC(C)C)CC1(O)CN(S(=O)(=O)c1ccc(C)cc1)C2 (stereo not given)	i	42.0	11.0	0.0	/
CCCCNC(=O)C1c2ccccc2OCC(=O)N1Cc1cccnc1 (stereo not given)	i	/	-10.2	-0.2	/
Oc1ccc2[nH]cc(CCc3ccccc3)c2c1-c1ccccc1	/	/	/	0.2	/
Cc1cc(C)c2nc(NC(=O)c3cccc(S(=O)(=O)N4CCc5ccccc54)c3)sc2c1	i	-14.1	70.2*	0.3	8.2
COP(=O)(OC)C(NC(=O)OCc1ccccc1)C(C)C (stereo not given)	/	/	/	0.1	/
COc1cc(OC)c(OC)cc1/C=C/c1cc(C(=O)O)c2ccccc2n1	i	3.6	-6.1	-0.1	/
O=S(=O)(Nc1nnc(C2CCCCC2)s1)c1ccc(F)cc1	i	1.3	0.2	-0.3	/
O=C(/C=C/c1cccc([N+](=O)[O-])c1)N1CCN(c2ccccc2F)CC1	i	2.8	56.3*	0.2	42.1*
COc1ccc([C@@H]2[C@@H]3C(=O)N(C(C)(C)C)C(=O)[C@@H]3[C@]3(CC(C)C)C(=O)N(c4ccc(C(F)(F)F)cc4)C(=O)N23)cc1	i	0.7	67.0*	-0.1	37.0
O=C1OCCN1C(=O)[C@H]1[C@H](c2ccc(F)cc2)C(c2cccc(Cl)c2)=NN1c1ccc(Br)cc1	i	27.8	72.8*	-458.9	21.0
N#Cc1cc(NC2CCCC2)c([N+](=O)[O-])cc1C#N	i	-9.2	53.9*	-0.5	21.8
CS(=O)(=O)c1ccc(NC(=O)c2cccc(-n3cnnn3)c2)cc1	i	2.7	1.1	0.3	/
NC(=NCc1ccccc1)NC(=O)OCc1ccccc1	/	/	/	0.2	/
Cc1ccc(S(=O)(=O)N2[C@@H](c3ccc(C(C)(C)C)cc3)C(C(=O)O)=CC[C@H]2c2ccc(Cl)cc2)cc1	i	-17.7	55.1*	0.5	49.3*
SMILES	Neddylation inh	PfGluPho inh	FAS TE block	proKLK7 act	FAS-TE conf
CCOC1=C2[C@H](c3ccccc3)N(S(=O)(=O)c3ccc(C)cc3)C[C@H]2n2c(=O)n(-c3ccccc3)c(=O)n2C1	i	/	41.2	0.2	/
Cc1ccc(S(=O)(=O)Nc2ccc(-c3csc(-c4ccccc4)n3)cc2)cc1	i	4.0	72.3*	-1.4	27.4
N#CCCN(CCC#N)S(=O)(=O)c1ccc(C(=O)Nc2nc(-c3ccccc3)c(C(=O)c3ccccc3)s2)cc1	i	-41.0	57.5*	-0.6	11.7
NC(=O)NC(=O)CN1c2cccc3cccc(c23)S1(=O)=O	i	2.9	-5.5	1.9	/
COc1ccc2c(c1)CNC2CS(=O)(=O)NCC(C)C (stereo not given)	/	/	/	-3.3	/
COC(=O)N1C(=O)[C@](c2ccccc2)(C2CCCCC2)N1C(=O)OC	i	-13.9	79.8*	-0.3	94.7*
Cc1ccc(S(=O)(=O)N2CCN(CCc3ccccc3)CC2)c(C)c1	i	13.5	13.4	0.6	/
CCCCCCCCOC(=O)C1=C(C)Nc2nnnn2C1c1cccs1 (stereo not given)	i	18.8	62.3*	0.9	40.7
Cn1cnnc1Sc1cc(N2CCN(S(=O)(=O)c3ccc4ccccc4c3)CC2)ccc1[N+](=O)[O-]	i	-14.0	63.5*	0.0	-4.1
C=CCN(CC=C)S(=O)(=O)c1ccc(NC(=S)NC(=O)/C=C/c2ccccc2)cc1	i	-16.9	56.8*	0.8	10.1
Cc1ccc(CN2CCCCC(NC(=O)Nc3cccc([N+](=O)[O-])c3)C2=O)cc1 (stereo not given)	/	/	/	-0.5	/
C[C@@H]1CCCCO[C@H](CN(C)S(=O)(=O)c2cccs2)[C@@H](C)CN([C@H](C)CO)C(=O)c2cc(NC(=O)Nc3ccc4c(c3)OCO4)ccc2O1	i	14.1	59.8*	-0.4	11.3
Cc1ccc(S(=O)(=O)N2C[C@H]3[C@H]4C(=O)N(Cc5ccccc5)C(=O)[C@H]4CC(=O)[C@H]3[C@@H]2c2ccccc2Cl)cc1	i	/	85.3*	0.2	22.1
COc1ccc(-n2c(SCC(=O)N/N=C(/C)c3cccc(O)c3)nc3ccccc3c2=O)cc1	/	/	/	0.7	/
C/C(=N\NC(=S)NC1CCCCC1)c1ccc(OC(F)F)cc1OC(F)F	i	21.7	57.0*	-0.2	44.7
CC(NC(=O)COC(=O)c1cc(NS(=O)(=O)c2ccc(Cl)c([N+](=O)[O-])c2)ccc1O)C1CC2CCC1C2 (stereo not given)	i	-24.4	53.0*	0.1	50.8*
COC(=O)[C@@]1(Cc2ccc(OC)cc2)[C@H]2c3cc(C(=O)N4CCCC4)n(CCc4c[nH]c5ccccc45)c3C[C@H]2CN1C(=O)c1ccccc1	i	/	58.1*	-0.1	23.4
Cc1cccc(C)c1NC1=C(Cl)C(=O)OC1OC(=O)c1ccccc1 (stereo not given)	i	1.5	64.3*	0.0	28.5*
C[C@@]12C(=O)Nc3cc(Cl)ccc3C(=O)N1[C@H]1c3cc(Cl)ccc3OC[C@@H]1[C@@H]2c1ccccc1	i	-1.6	39.9	-0.5	/

Screening results deposited in PubChem BioAssay by several laboratories.
